Screens deposited in PubChem by National Center for Advancing Translational Sciences (NCATS).
Sampled rows, rich in hits. Any-hit rate of the full collection: about 19%.
KB-3-1 tox = kills parental KB-3-1 adenocarcinoma cells | 400,000 compounds, 1.4% hits | KB-3-1 viability, CellTiter-Glo ATP luminescence, 72 h | Potency, µM (top dose mostly 46.1 µM), actives largely listed as cytotoxic; further: nearly all actives have a fitted effect of over 60% in size
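Cytotoxicity in the drug-sensitive parental line KB-3-1 was scored as loss of CellTiter-Glo luminescence following 72 h incubation with compound. Values come from curve fitting of normalized concentration-response data.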
DT40 TDP1 no CPT = qHTS for Inhibitors of human tyrosyl-DNA phosphodiesterase 1 (TDP1): qHTS in cells in absence of CPT; DT40 Tdp1-/- hTDP1 cells, no CPT, ATP luminescence, 48 h; Potency, µM (titrated, usually from 46.2 µM), without a hit: top-dose activity change, negative = growth inhibition, usual class: inhibitors; 420,000 compounds, 15% hits; further: nearly all actives have a fitted effect of over 55% in size
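Cells were dispensed at 400 per well, compounds added by pin tool, plates incubated ≥48 hr at 37 °C, then CellTiter-Glo added for 30 min at room temperature before luminescence reading. Line: DT40 Tdp1-/- complemented with hTDP1; camptothecin omitted.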
DT40 TDP1 CPT = growth inhibition of DT40 Tdp1-/-;hTDP1 cells with camptothecin (screen for TDP1 inhibitors) | chicken DT40 Tdp1-/-;hTDP1 cells + 20 nM CPT, ATP luminescence, 48 h | Potency, µM (doses to about 46.2 µM), without a hit: at the top dose activity change, negative = growth inhibition, actives largely listed as inhibitors | 420,000 compounds, 12% hits | AID 686979; further: nearly all actives have a fitted effect of over 55% in size
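Chicken DT40 Tdp1-/- cells complemented with human TDP1, 400 cells/well, exposed to compounds plus 20 nM camptothecin for at least 48 h at 37 C; viability read as ATP content by CellTiter-Glo luminescence.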
KB-V1 MDR tox = kills drug-selected multidrug resistant KB-V1 cells; KB-V1 MDR cells viability, CellTiter-Glo, 72 h; Potency, µM (highest dose often 46.1 µM), hits mostly cytotoxic; 400,000 compounds, 3.4% hits; AID 1347076; further: nearly all actives have a fitted effect of over 60% in size
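qHTS viability screen in drug-selected KB-V1 MDR cells: 72 h compound treatment at 37 degrees C, ATP luminescence end point.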
HT1080 IDH1KD tx = toxicity to HT-1080 IDH1 knockdown cells (counter line). 360,000 compounds, 2% hits. AID 686971. Potency, µM (titrated, usually from 46.1 µM), without a hit: top-dose activity, negative = toxicity, usual class: cytotoxic. HT-1080 IDH1 knockdown viability, ATP luminescence, 48 h;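 further: 0% = DMSO wells and -100% = cell-free medium wells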
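Using the IDH1-knockdown HT-1080 line run in the same batch and compound series as the NT line, viability after 48 h at 37 °C was determined by CellTiter-Glo luminescence and expressed as % activity.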
HT1080NT lethal = kills 2HG-producing HT-1080-NT fibrosarcoma cells. Potency, µM (highest dose often 46.1 µM), inactives show top-dose activity, negative = less viability, actives largely listed as cytotoxic. 360,000 compounds, 1.6% hits. HT-1080-NT fibrosarcoma viability, CellTiter-Glo ATP luminescence, 48 h;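 further: NT is the 2HG producing partner of a matched IDH1 knockdown line; 0% = DMSO-treated cells and -100% = media-only wells without cells; nearly all actives have a fitted effect of over 55% in size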
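Luminescent CellTiter-Glo readout after 48 hours of compound exposure at 37 degrees C defined viability of HT-1080-NT cells. Activity was normalized to DMSO wells and cell-free media wells; concentration-response curves were fitted and assigned curve classes.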
An asterisk follows results filed as active; i = inactive; u = inconclusive; x = no result given. The call rests on the fitted dose curve; in most records, active means well fitted curve in the direction sought with a large enough effect; inconclusive means small, poorly fitted or top-dose-only effect, or another doubt; inactive means no such curve, though single readings can be large; an effect the other way counts as inactive or inconclusive. Unless noted, on the % scale 0 is the no-effect control and ±100 the full control effect; potency means the concentration at half of the fitted maximal effect.

SMILES	KB-3-1 tox	DT40 TDP1 no CPT	DT40 TDP1 CPT	KB-V1 MDR tox	HT1080 IDH1KD tx	HT1080NT lethal
O=C(OCC(=O)N1CCN(c2ccccc2)CC1)c1cccc(Cl)c1	i	-14%	-11%	i	-2%	0%
CCOc1ccccc1N(CC)C(=O)c1cc2c(=O)n(CC)c3ccccc3c2s1	u	16µM*	15µM*	21µM*	x	x
Cn1c(=O)c2cc(NC(=O)Cc3ccccc3F)ccc2n1Cc1ccc(Cl)cc1	i	u	u	i	-12%	-10%
CC(NC(=O)C1CCC(CNS(=O)(=O)c2ccccc2)CC1)c1ccccc1 (stereo not drawn)	i	-5%	8%	i	-6%	-2%
CCOC(=O)C1=C(C)OC2(O)c3ccccc3C(=O)C12O (stereo not drawn)	i	21µM*	u	i	-1%	-9%
CCCN(CC(=O)Nc1ccccc1C)C(=O)/C=C/c1cccs1	i	-27%	-9%	i	18%	11%
CNc1ccc(Br)cc(C(=O)/C=C/c2cccc(OC)c2)c1=O	u	7.3µM*	13µM*	u	u	u
COc1cc(OC)nc(-n2ncc(Br)c(Br)c2=O)n1	6.5µM*	0.82µM*	0.65µM*	u	1.6µM*	1.6µM*
Cc1cccc(NC2=Nc3ccccc3N3C2=Nc2c(c(C)nn2-c2ccccc2)C3c2ccc(O)c(O)c2)c1 (stereo not drawn)	u	u	u	u	16µM*	15µM*
CC1(C)Cc2ccccc2-c2nnc(SCC(=O)N3CCN(c4ccccc4)CC3)n21	12µM*	u	u	2.3µM*	u	-30%
Cc1cccc(NC(=O)c2ncn3c2C(=O)N(C)CC3)c1	i	u	-11%	i	5%	12%
CCCOc1ccc(/C(O)=C2\C(=O)C(=O)N(c3ccccn3)C2c2ccccc2F)cc1C (stereo not drawn)	i	-1%	17%	18µM*	u	u
O=C(COc1ccc(-c2ccccc2)cc1)Nc1cccnc1	i	21µM*	18µM*	i	-16%	-12%
CCOC(=O)c1sc(NC(=O)C2CCCCC2)nc1C	i	u	2%	i	10%	27%
C/C(CC(C)(C)C1CCCCC1)=N\NC(N)=S	i	3.3µM*	4.1µM*	u	u	5µM*
Cc1ccc(C(=O)NCC(=O)N(C)CC(=O)Nc2c(Cl)cccc2Cl)s1	i	-15%	-39%	i	-22%	-3%
Cc1cccc2c(C(=O)O)c3cccc(C)c3nc12	i	2%	19%	i	6%	2%
CCOC(=O)/C(=C\c1ccc([N+](=O)[O-])o1)NC(=O)c1ccccc1	i	18µM*	23µM*	u	u	u
